We go through 30 molecules from PubChem BioAssay (Tox21).

The structures appear in SMILES notation. Values joined by “and” are separate entries in the source; they are usually repeats but may differ in a detail not shown here. Equal entries are not always repeated. Unmarked numbers belong to inactive results. Results filed as inconclusive are left out. Active and inactive are the calls of the source. Calls follow the shape of the full dose curve.

In assay [1] the target is Acetylcholinesterase (Homo sapiens) (UniProt P22303). Kind of assay: Acetylcholinesterase (AChE) small molecule antagonists: colormetric cell-based qHTS assay (AID 1347395). Also: nearly all actives have a fitted effect of over 30% in size. Also: potency is read from the fitted curve at half-maximal effect. The gist of the method:
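Colorimetric readout: DTNB quantifies thiocholine from acetylthiocholine hydrolysed by endogenous AChE of SH-SY5Y cells (2,000/well, plated overnight). Compound pretreatment 30 min, substrate incubation 90 min, both 37 C.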
On the technique in general: qHTS replaces the single test concentration by a dilution series.

For assay [2] the target is unchanged. Kind of assay: Acetylcholinesterase (AChE) small molecule antagonists: enzyme-based qHTS assay (AID 1347397). Also: nearly all actives have a fitted effect of over 55% in size. Also: potency is read from the fitted curve at half-maximal effect. The note with it: Potency: AChE enzyme activity inhibition; outcome: AChE enzyme activity inhibition. The gist of the method:
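Recombinant human AChE, dispensed at 50 mU/mL, was preincubated with Tox21 10K compounds or DMSO vehicle for 30 min at room temperature. DTNB plus acetylthiocholine was then added, and thiocholine was measured colorimetrically after a further 10 min.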

The target is the same in assay [3]. Kind of assay: Acetylcholinesterase (AChE) small molecule antagonists: fluorescence cell-based qHTS assay (AID 1347398). Also: nearly all actives have a fitted effect of over 50% in size. Also: potency is read from the fitted curve at half-maximal effect. The note with it: Potency: AChE activity; outcome: AChE activity. The gist of the method:
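Human SH-SY5Y cells were plated overnight at 37 C, exposed to compound for 30 min at 37 C, 5% CO2, then given acetylthiocholine plus Thiolite Green for 40 min at room temperature; thiocholine fluorescence (Ex/Em 490/520 nm) reports endogenous AChE activity.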

Assay [4] shares this target. Kind of assay: Acetylcholinesterase (AChE) small molecule antagonists: enzyme-based qHTS assay with human liver microsomes (AID 1347399). Also: nearly all actives have a fitted effect of over 60% in size. The settings on record: Potency: qHTS inhibition; outcome: qHTS inhibition. The gist of the method: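 Recombinant human AChE (50 mU/mL in the enzyme mix) and human liver microsomes (0.25 mg/mL final) were preincubated with compound and NADPH (0.25 mg/mL final) for 30 min at 37 C. Acetylthiocholine/DTNB was then added; thiocholine was read colorimetrically after 10 min at room temperature.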
% is scaled to controls: 0 for no effect and ±100 for the full control effect.

Acetylcholinesterase (Homo sapiens), sequence (P22303 whole entry, looked up): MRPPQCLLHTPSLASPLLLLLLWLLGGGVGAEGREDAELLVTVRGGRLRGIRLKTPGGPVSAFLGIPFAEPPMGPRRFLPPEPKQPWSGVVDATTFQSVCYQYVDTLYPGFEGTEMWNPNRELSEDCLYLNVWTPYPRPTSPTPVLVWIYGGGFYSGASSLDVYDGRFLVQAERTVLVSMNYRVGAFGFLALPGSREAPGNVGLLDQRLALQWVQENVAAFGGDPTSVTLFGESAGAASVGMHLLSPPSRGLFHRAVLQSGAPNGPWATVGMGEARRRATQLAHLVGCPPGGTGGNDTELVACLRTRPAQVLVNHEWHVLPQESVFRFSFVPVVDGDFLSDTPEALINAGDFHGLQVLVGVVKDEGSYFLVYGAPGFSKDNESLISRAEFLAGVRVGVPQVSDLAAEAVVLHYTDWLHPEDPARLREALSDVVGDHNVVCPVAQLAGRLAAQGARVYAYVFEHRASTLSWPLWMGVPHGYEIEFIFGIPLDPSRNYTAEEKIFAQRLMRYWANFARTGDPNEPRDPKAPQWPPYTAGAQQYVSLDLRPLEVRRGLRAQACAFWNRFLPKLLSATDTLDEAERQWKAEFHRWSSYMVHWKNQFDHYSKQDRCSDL

For `CCCCCCCCCOS(=O)(=O)O`, the Potency result in assay [1], in assay [2], in assay [3] and in assay [4] was “inactive” each time.
Consider `NS(=O)(=O)c1ccc(N2CCCCS2(=O)=O)cc1`, for which the Potency result in assay [1], in assay [2], in assay [3] and in assay [4] was “inactive” each time.
`O=S(=O)(O)C(F)(F)F`: the Potency entry in assay [1], in assay [2], in assay [3] and in assay [4] was “inactive” throughout.
In the case of `O=C1O[C@H](CO)[C@@H](O)[C@H](O)[C@H]1O`, the Potency result in assay [1], in assay [2], in assay [3] and in assay [4] was “inactive” throughout.
Turning to `COc1ccccc1OC(=O)Oc1ccccc1OC`, the Potency entry in assay [1], in assay [2], in assay [3] and in assay [4] was “inactive” each time.
Regarding `Cc1ccc2nc(-c3ccc(N)cc3)sc2c1S(=O)(=O)O`, the Potency result in assay [1], in assay [2], in assay [3] and in assay [4] was “inactive” in each case.
For the molecule `CCC(=O)OC(C)(C)C1CC=C(C)CC1` (stereo not given), the Potency result in assay [1], in assay [2], in assay [3] and in assay [4] was “inactive” in each case.
With `Cc1ccc(C(=O)Nc2ccc(S(=O)(=O)O)c3cc(S(=O)(=O)O)cc(S(=O)(=O)O)c23)cc1NC(=O)c1cccc(NC(=O)Nc2cccc(C(=O)Nc3cc(C(=O)Nc4ccc(S(=O)(=O)O)c5cc(S(=O)(=O)O)cc(S(=O)(=O)O)c45)ccc3C)c2)c1`, the Potency result in assay [1], in assay [2], in assay [3] and in assay [4] was “inactive” in each case.
On to `CCCCC=O`, for which the Potency entry in assay [1], in assay [2], in assay [3] and in assay [4] was “inactive” in each case.
For `CC(COC(C)(C)C)OCCCO` (stereo not given), the Potency result in assay [1], in assay [2], in assay [3] and in assay [4] was “inactive” in each case.
In the case of `C[N+]1(C)CCC(=C(c2ccccc2)c2ccccc2)CC1`, the Potency entry in assay [1], in assay [2], in assay [3] and in assay [4] was “inactive” each time.
Take `CN/C(=C\[N+](=O)[O-])NCCSCc1csc(CN(C)C)n1`: the Potency in assay [1] is 11.2 µM (active) and 13.8 µM (active); in assay [2], 35.6 µM (active) and 27.5 µM (active); in assay [3], 35.6 µM (active). Moreover, in assay [4], the Potency entry was “inactive”.
For `C=CCNC(N)=S`, the Potency entry in assay [1], in assay [2], in assay [3] and in assay [4] was “inactive” throughout.
As to `O=C(O)CSCC(=O)NC1CCSC1=O` (stereo not given), the Potency entry in assay [1], in assay [2], in assay [3] and in assay [4] was “inactive” each time.
Take `COc1nc(C)nc(NC(=O)NS(=O)(=O)c2ccccc2OCCCl)n1`: the Potency entry in assay [1], in assay [2], in assay [3] and in assay [4] was “inactive” each time.
Turning to `CC1CC(OC(=O)c2ccccc2O)CC(C)(C)C1` (stereo not given), the Potency entry in assay [1], in assay [2], in assay [3] and in assay [4] was “inactive” each time.
In the case of `C=C1C(C)(C)[C@@]2(Cl)C(Cl)[C@]1(Cl)C(Cl)(Cl)C2(Cl)Cl` (stereo not given in full), the Potency result in assay [1], in assay [2], in assay [3] and in assay [4] was “inactive” each time.
Turning to `CCCCC(C=O)CC` (stereo not given), the Potency entry in assay [1], in assay [2], in assay [3] and in assay [4] was “inactive” throughout.
As for `Cc1ccc(S(=O)(=O)NCl)cc1`, the Potency entry in assay [1], in assay [2], in assay [3] and in assay [4] was “inactive” in each case.
Turning to `O=C(O)C(=O)Cc1ccccc1`, the Potency entry in assay [1], in assay [2], in assay [3] and in assay [4] was “inactive” each time.
Turning to `N[C@@H](COP(=O)(O)O)C(=O)O`, the activity, negative = inhibition in assay [1] is 0.067% [at 23.6 µM]. Further, the results for the activity change, negative = inhibition in assay [2], in assay [3] and in assay [4] were 1.8% [at 23.6 µM], 4.21% [at 23.8 µM] and 4.37% [at 23.6 µM], respectively.
On to `c1ccc(CCc2ccccc2)cc1`, for which the Potency result in assay [1], in assay [2], in assay [3] and in assay [4] was “inactive” throughout.
`CC(C)=CCCC(C)CCO` (stereo not given): the Potency entry in assay [1], in assay [2], in assay [3] and in assay [4] was “inactive” each time.
As to `OC[C@H]1O[C@@H](O[C@H]2[C@H](O)[C@@H](O)[C@H](O)O[C@@H]2CO)[C@H](O)[C@@H](O)[C@H]1O`, the Potency result in assay [1], in assay [2], in assay [3] and in assay [4] was “inactive” in each case.
For the molecule `Cc1ccc2ncccc2c1`, the Potency result in assay [1], in assay [2], in assay [3] and in assay [4] was “inactive” throughout.
`COc1cc2[nH]c(=O)[nH]c(=O)c2cc1OC`: the Potency entry in assay [1], in assay [2], in assay [3] and in assay [4] was “inactive” throughout.
For the molecule `CCCO[Si](OCCC)(OCCC)OCCC`, the Potency entry in assay [1], in assay [2], in assay [3] and in assay [4] was “inactive” in each case.
Turning to `O=S1(=O)c2cccc3cccc(c23)N1CCCN1CCN(c2ccc(F)cc2)CC1`, the Potency result in assay [1], in assay [2], in assay [3] and in assay [4] was “inactive” throughout.
With `CC(C)(C)N`, the Potency result in assay [1], in assay [2], in assay [3] and in assay [4] was “inactive” in each case.
`CC(O)CC(C)(C)O` (stereo not given): the Potency result in assay [1], in assay [2], in assay [3] and in assay [4] was “inactive” throughout.
